Source: the OligoGym collection
Note: reference of the scale not given here.

What follows are sequences tested against CHEK1 (assay: pooled miR-30 sensor sort-seq; sequence = guide strand). Conditions: shRNA.
TTAATCTTCAGGAAGTGTCTCT showed a sensor-assay potency score (higher = more potent) of 0.552.
With TTTTCTGGTTTAATATCCCTGT the sensor-assay potency score (higher = more potent) was 0.0757.
Sequence TAACCTGATTCATACAACTTTT has a sensor-assay potency score (higher = more potent) of -1.09.
For TTCTGGTTTAATATCCCTGTGA, the sensor-assay potency score (higher = more potent) was -0.58.
In the case of TTTCCAGTCAGAATACTCCTGA, the sensor-assay potency score (higher = more potent) is reported as -0.0829.
In the case of TTTGGTAAAGAATCGTGTCATT, the sensor-assay potency score (higher = more potent) is reported as -0.878.
Work on TTCAGGAACTACTATTTGCAGT yielded a sensor-assay potency score (higher = more potent) of -0.581.
TAAAGAATCGTGTCATTCTTTT was tested, and the sensor-assay potency score (higher = more potent) was -0.659.
TTCCACAGGACCAAACATCAAC gave a sensor-assay potency score (higher = more potent) of -1.04.
TTTGTTGTACCATCTATCTTTT was tested, and the sensor-assay potency score (higher = more potent) was -0.765.
Work on TGATATAGTAACCTGATTCATA yielded a sensor-assay potency score (higher = more potent) of -0.794.
TTTATTGATACAGATCTCTTTC was tested, and the sensor-assay potency score (higher = more potent) was 0.115.
Work on TTCTTCACTAGAAGCACTGTTT yielded a sensor-assay potency score (higher = more potent) of 0.0317.
TAACTGACTATTCAAAAGCATA showed a sensor-assay potency score (higher = more potent) of -1.68.
TATTTTATCATCCATTTCTAAC showed a sensor-assay potency score (higher = more potent) of -1.06.
TGTCTCTTGAACTCCAATCCAT was tested, and the sensor-assay potency score (higher = more potent) was -0.483.
With TTGTTGATATAGTAACCTGATT the sensor-assay potency score (higher = more potent) was -1.22.
With TATCCCATAAGGAAAGACCTGT the sensor-assay potency score (higher = more potent) was -0.371.

What follows are sequences tested against CHI3L1 in the same assay as above. Conditions: shRNA.
TAGAGCGTCACATCATTCCACT was tested, and the sensor-assay potency score (higher = more potent) was -0.926.
With TTCAGGTACTGCACCTTGCTTT the sensor-assay potency score (higher = more potent) was -0.412.
TTGGCAATGTCATAGCTGCTGT showed a sensor-assay potency score (higher = more potent) of -0.359.
Sequence TTTGACGCTTTCCTGGTCGTCG has a sensor-assay potency score (higher = more potent) of -0.339.
Sequence TGAATCTGTCAGGACTTGCATC has a sensor-assay potency score (higher = more potent) of -0.763.
In the case of TTTCCTGGTCGTCGTATCCTAC, the sensor-assay potency score (higher = more potent) is reported as -0.76.
TTTGTCTCTCCGTCCAGGGTAG gave a sensor-assay potency score (higher = more potent) of -0.776.
In the case of TTGAGCATGCCGTAGAGCGTCA, the sensor-assay potency score (higher = more potent) is reported as -0.951.
TAGCAGACCAGTTTGTATGCAG gave a sensor-assay potency score (higher = more potent) of 0.269.
For TAGTCAGTGTTGCTGAATCTGT, the sensor-assay potency score (higher = more potent) was -1.28.
Sequence TTGTATGCAGAGCAGCACTGGA has a sensor-assay potency score (higher = more potent) of -1.21.
TCTGTCAGGACTTGCATCCTCC showed a sensor-assay potency score (higher = more potent) of -0.579.
With ATAATTAGTATGGTCACTGTGT the sensor-assay potency score (higher = more potent) was -0.0223.
Sequence TTCATTTCCTTGATTAGGGTGG has a sensor-assay potency score (higher = more potent) of 0.13.
AAATCGTAGGTCATGATGCTAA was tested, and the sensor-assay potency score (higher = more potent) was -0.871.
TTTGTATGCAGAGCAGCACTGG gave a sensor-assay potency score (higher = more potent) of -1.09.
Sequence TTGGAAAATCTTTGAGACCCAA has a sensor-assay potency score (higher = more potent) of -0.569.
TATATTGGCAAAGCTGTAGATG gave a sensor-assay potency score (higher = more potent) of -1.02.
In the case of TTGCATCCTCCTGACCTCGGAA, the sensor-assay potency score (higher = more potent) is reported as -0.718.
For TTGCTTTTGACGCTTTCCTGGT, the sensor-assay potency score (higher = more potent) was -0.698.
With ATCTTGGCAATGTCATAGCTGC the sensor-assay potency score (higher = more potent) was -1.04.
For TTCCTTTATAAATTCGGCCTTC, the sensor-assay potency score (higher = more potent) was -0.526.
